{"source": "PubChem BioAssay (Tox21)", "note": "Inconclusive results are not listed. A call without a number means that no potency is given here. The source made the active and inactive calls. Calls come from the whole dose curve; as a rule, active = well fitted curve in the direction sought with a large enough effect in the repeat runs; inconclusive = weak or mixed curves; inactive = no such curve, though single readings can be large; an effect the other way counts as inactive or inconclusive."}
{"target": "Nuclear receptor subfamily 1 group I member 2 (Homo sapiens) (UniProt O75469)", "sequence (O75469 whole entry, looked up)": "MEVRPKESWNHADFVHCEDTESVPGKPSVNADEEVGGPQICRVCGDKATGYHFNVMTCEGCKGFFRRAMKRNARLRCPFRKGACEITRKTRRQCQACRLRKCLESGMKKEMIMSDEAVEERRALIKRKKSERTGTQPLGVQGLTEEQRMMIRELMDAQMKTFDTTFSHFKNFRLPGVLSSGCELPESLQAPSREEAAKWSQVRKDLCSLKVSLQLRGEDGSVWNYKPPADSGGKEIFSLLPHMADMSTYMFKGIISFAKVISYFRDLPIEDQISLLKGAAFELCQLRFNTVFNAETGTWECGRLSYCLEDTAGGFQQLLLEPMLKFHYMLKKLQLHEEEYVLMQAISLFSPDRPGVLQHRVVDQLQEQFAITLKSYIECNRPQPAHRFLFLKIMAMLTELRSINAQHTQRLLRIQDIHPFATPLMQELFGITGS", "assay": "Human pregnane X receptor (PXR) small molecule agonists, qHTS assay (AID 1346982); note: nearly all actives have a fitted effect of over 35% in size; note: potency is the fitted concentration of half-maximal effect", "details": "PXR-Luc HepG2, CYP3A4 luciferase reporter, 24 h; series mostly up to 92.4 µM", "method_in_brief": "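HepG2 PXR-Luc reporter line, 5% charcoal-stripped FBS; 5 hr pre-incubation, compound (DMSO) 24 hr at 37 C/5% CO2; ONE-Glo 30 min RT; luminescence read-out.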"}
{"smiles": "CCC(=O)c1ccc2c(c1)N(CCCN(C)C)c1ccccc1S2", "Potency": "inactive"}
{"smiles": "OCCN(CCO)CCN(CCO)CCO", "Potency": "inactive"}
{"smiles": "CC1=C2[C@H](/C=C(\\C)C(=O)O)CC[C@@H](C)[C@H]2CC1", "Potency": "56.5 µM (active)"}
{"smiles": "O=C(O)CN(CCN(CC(=O)O)CC(=O)O)CCN(CC(=O)O)CC(=O)O", "activation": "8.36% [at 19 µM] (inactive)"}
{"smiles": "CCN(CC)C(=O)N(CC)CC", "Potency": "inactive"}
{"smiles": "COC(=O)/C=C(/C)N", "Potency": "inactive"}
{"smiles": "Cc1nc(-c2ccccn2)ncc1C(=O)Nn1cc(C)c2cc(F)ccc21", "Potency": "4.86 µM (active)"}
{"target": "Nuclear receptor subfamily 1 group I member 2 (Rattus norvegicus) (UniProt Q9R1A7)", "sequence (Q9R1A7 whole entry, looked up)": "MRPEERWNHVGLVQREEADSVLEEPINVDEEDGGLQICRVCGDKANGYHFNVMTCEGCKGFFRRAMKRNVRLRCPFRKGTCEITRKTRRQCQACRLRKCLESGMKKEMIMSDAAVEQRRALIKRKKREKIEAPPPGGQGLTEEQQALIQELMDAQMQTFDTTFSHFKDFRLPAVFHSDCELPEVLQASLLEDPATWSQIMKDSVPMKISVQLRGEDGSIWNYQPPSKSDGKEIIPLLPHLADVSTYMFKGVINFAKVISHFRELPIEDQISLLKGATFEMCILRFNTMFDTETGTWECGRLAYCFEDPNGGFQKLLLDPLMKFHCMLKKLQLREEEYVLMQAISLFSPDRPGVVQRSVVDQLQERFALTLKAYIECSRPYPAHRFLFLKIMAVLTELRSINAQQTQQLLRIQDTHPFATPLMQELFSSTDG", "assay": "Rat pregnane X receptor (rPXR) activation by small molecules, qHTS assay (AID 1346983); note: nearly all actives have a fitted effect of over 20% in size", "details": "rPXR luciferase reporter cells, One-Glo luminescence, 24 h; max activation: hits give high values", "method_in_brief": "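Luminescent readout (One-Glo luciferase, 30 min room temperature) followed 24 hr compound treatment at 37 C of rPXR cells plated 2,000 per well and preincubated 5hr; qHTS format with compounds delivered in DMSO.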"}
{"smiles": "COc1ccccc1OCC(O)COC(N)=O", "note": "(stereo not drawn)", "max activation": "0.101% (inactive)"}
{"smiles": "C[C@]12CCC(=O)C=C1CC[C@@H]1[C@@H]2CC[C@@]2(C)[C@H]1CC[C@]2(O)C(=O)CO", "max activation": "14.2% (inactive)"}
{"smiles": "c1ccc(CN(CC2=NCCN2)c2ccccc2)cc1", "max activation": "-0.824% (inactive)"}
{"smiles": "NCCC(O)(P(=O)(O)O)P(=O)(O)O", "max activation": "-0.383% (inactive)"}
{"smiles": "CC(C)O", "max activation": "-2.1% (inactive)"}
{"target": "Nuclear receptor subfamily 1 group I member 2 (Homo sapiens) (UniProt O75469)", "assay": "CYP3A4 induction through human pregnane X receptor (PXR) by small molecules, qHTS assay (AID 1346984); note: nearly all actives have a fitted effect of over 40% in size", "details": "DPX-2 HepG2 PXR, CYP3A4-luciferin luminescence, 24 h; series mostly up to 46.1 µM", "method_in_brief": "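HepG2-derived DPX-2 line carrying PXR plus a CYP3A4-promoter luciferase reporter; cells plated 5 hr, compound-exposed 24 hr at 37C. CYP3A4 activity probed with 3uM (final) Luciferin-IPA for 3hr, then luciferase read after One-Glo.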"}
{"smiles": "COc1ccccc1OCC(O)COC(N)=O", "note": "(stereo not drawn)", "Potency": "inactive"}
{"smiles": "C[C@]12CCC(=O)C=C1CC[C@@H]1[C@@H]2CC[C@@]2(C)[C@H]1CC[C@]2(O)C(=O)CO", "Potency": "inactive"}
{"smiles": "c1ccc(CN(CC2=NCCN2)c2ccccc2)cc1", "Potency": "inactive"}
{"smiles": "NCCC(O)(P(=O)(O)O)P(=O)(O)O", "Potency": "inactive"}
{"smiles": "CC(C)O", "Potency": "inactive"}
{"target": "Nuclear receptor subfamily 1 group I member 2 (Homo sapiens) (UniProt O75469)", "assay": "Human pregnane X receptor (PXR) activation by small molecules, qHTS assay (AID 1346985); note: nearly all actives have a fitted effect of over 40% in size", "details": "DPX-2 HepG2 CYP3A4-luciferase, 24 h; series mostly up to 38.3 µM", "method_in_brief": "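DPX-2 cells (HepG2 co-transfected with a PXR response element and a CYP3A4-promoter luciferase construct) were seeded at 2,000 per well, rested 5 hr at 37C, then exposed to DMSO-dissolved compounds for 24 hr. Activation was read as luciferase luminescence.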"}
{"smiles": "COc1ccccc1OCC(O)COC(N)=O", "note": "(stereo not drawn)", "Potency": "inactive"}
{"smiles": "C[C@]12CCC(=O)C=C1CC[C@@H]1[C@@H]2CC[C@@]2(C)[C@H]1CC[C@]2(O)C(=O)CO", "Potency": "inactive"}
{"smiles": "c1ccc(CN(CC2=NCCN2)c2ccccc2)cc1", "Potency": "inactive"}
{"smiles": "NCCC(O)(P(=O)(O)O)P(=O)(O)O", "Potency": "inactive"}
{"smiles": "CC(C)O", "Potency": "inactive"}
{"target": "Cytochrome P450 2D6 (Homo sapiens) (UniProt P10635)", "sequence (P10635 whole entry, looked up)": "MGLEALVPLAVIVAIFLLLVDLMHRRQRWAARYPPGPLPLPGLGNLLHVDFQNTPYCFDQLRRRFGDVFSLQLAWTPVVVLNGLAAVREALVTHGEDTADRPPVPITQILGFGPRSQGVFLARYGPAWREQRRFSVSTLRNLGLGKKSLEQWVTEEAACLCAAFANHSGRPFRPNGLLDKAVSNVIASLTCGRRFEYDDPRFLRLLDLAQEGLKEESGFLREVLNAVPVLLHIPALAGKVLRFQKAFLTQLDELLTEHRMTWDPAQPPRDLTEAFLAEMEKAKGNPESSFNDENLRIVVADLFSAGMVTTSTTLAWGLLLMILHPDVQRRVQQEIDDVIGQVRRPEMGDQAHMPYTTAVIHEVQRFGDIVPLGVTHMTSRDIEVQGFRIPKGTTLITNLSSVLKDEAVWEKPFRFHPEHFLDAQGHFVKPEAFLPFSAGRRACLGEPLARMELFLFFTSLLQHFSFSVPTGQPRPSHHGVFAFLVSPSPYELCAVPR", "assay": "Cytochrome P450 Family 2 Subfamily D Member 6 (CYP2D6) small molecule antagonists: luciferase reporter qHTS assay (AID 1671196); note: nearly all actives have a fitted effect of over 50% in size; note: potency is the fitted concentration of half-maximal effect", "details": "P450-Glo CYP2D6 enzyme assay, luciferin luminescence, 1 h; series mostly up to 115 µM", "method_in_brief": "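Luminogenic proluciferin substrate, CYP2D6 enzyme; 10 min RT preincubation with compound, NADPH regeneration system added, 1 h RT. Stop/detection reagent, 20 min RT, luminescence read (RLU). Signal proportional to CYP activity.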"}
{"smiles": "CC(=O)O[C@H]1CC[C@@]2(C)C(=CC[C@@H]3[C@@H]2CC[C@]2(C)C(C(C)=O)=CC[C@@H]32)C1", "Potency": "inactive"}
{"smiles": "Clc1cccc(-c2cc(Cl)cc(Cl)c2)c1", "Potency": "inactive"}
{"smiles": "CC/C=C\\CCOC(=O)C(C)C", "Potency": "inactive"}
{"smiles": "OCCN1CCN(CCO)CC1", "Potency": "inactive"}
{"smiles": "O=C1N(c2ccccc2)c2ccccc2C1(Cc1ccncc1)Cc1ccncc1", "Potency": "30.9 µM (active)"}
{"smiles": "COc1ccccc1OCC(O)COC(N)=O", "note": "(stereo not drawn)", "Potency": "inactive"}
{"smiles": "CCCC1CCC(=O)O1", "note": "(stereo not drawn)", "Potency": "inactive"}
{"smiles": "COC(=O)C(C)O", "note": "(stereo not drawn)", "Potency": "inactive"}
{"smiles": "CCOc1ccc(OCC)c(Cl)c1", "Potency": "inactive"}
{"smiles": "Cc1nc(N)nc(N)c1-c1ccc(Cl)c(Cl)c1", "Potency": "2.19 µM (active)"}
{"smiles": "c1ccc(CN(CC2=NCCN2)c2ccccc2)cc1", "Potency": "1.38 µM (active)"}
{"smiles": "Cc1cc2nc(N)sc2cc1C", "Potency": "32 µM (active)"}
{"smiles": "O=Cc1ccc(F)c(Br)c1", "Potency": "inactive"}
{"smiles": "NCCC(O)(P(=O)(O)O)P(=O)(O)O", "Potency": "inactive"}
{"smiles": "CC(C)O", "Potency": "inactive"}
{"smiles": "CC(C)C(=O)OCC(C)(C)C(O)C(C)C", "note": "(stereo not drawn)", "Potency": "inactive"}
{"smiles": "COC(C)CCO", "note": "(stereo not drawn)", "Potency": "inactive"}
{"smiles": "O=C(Cl)c1cccc([N+](=O)[O-])c1", "Potency": "inactive"}
{"smiles": "OC[C@H]1O[C@@H](O[C@H]2[C@H](O)[C@@H](O)[C@H](O)O[C@@H]2CO)[C@H](O)[C@@H](O)[C@H]1O", "Potency": "inactive"}
{"smiles": "NNS(=O)(=O)c1ccc(Oc2ccc(S(=O)(=O)NN)cc2)cc1", "Potency": "inactive"}
{"smiles": "CCC(=O)c1ccc2c(c1)N(CCCN(C)C)c1ccccc1S2", "Potency": "1.1 µM (active)"}
{"smiles": "OCCN(CCO)CCN(CCO)CCO", "Potency": "inactive"}
{"smiles": "O=C(O)CN(CCN(CC(=O)O)CC(=O)O)CCN(CC(=O)O)CC(=O)O", "activity change, negative = inhibition": "-5.69% [at 23.6 µM] (inactive)"}
{"smiles": "CCN(CC)C(=O)N(CC)CC", "Potency": "inactive"}
{"smiles": "COC(=O)/C=C(/C)N", "Potency": "inactive"}
{"smiles": "Cc1nc(-c2ccccn2)ncc1C(=O)Nn1cc(C)c2cc(F)ccc21", "Potency": "44.8 µM (active)"}
